Assay outcomes: PubChem, National Center for Advancing Translational Sciences (NCATS)
AmpC inh detg – inhibitors of E. coli AmpC beta-lactamase with detergent. P00811. AmpC hydrolysis of nitrocefin, absorbance 480 nm, 0.01% Triton. Potency, µM (highest dose often 114 µM), inactives show at the highest dose activity change, negative = inhibition, hits mostly inhibitors. 0.041% of 370,000 active;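 further: potency means the concentration at half of the fitted maximal effect; 0% = no-compound wells and -100% = no-enzyme wells; nearly all actives have a fitted effect of over 25% in size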
Target sequence (P00811 whole entry, looked up): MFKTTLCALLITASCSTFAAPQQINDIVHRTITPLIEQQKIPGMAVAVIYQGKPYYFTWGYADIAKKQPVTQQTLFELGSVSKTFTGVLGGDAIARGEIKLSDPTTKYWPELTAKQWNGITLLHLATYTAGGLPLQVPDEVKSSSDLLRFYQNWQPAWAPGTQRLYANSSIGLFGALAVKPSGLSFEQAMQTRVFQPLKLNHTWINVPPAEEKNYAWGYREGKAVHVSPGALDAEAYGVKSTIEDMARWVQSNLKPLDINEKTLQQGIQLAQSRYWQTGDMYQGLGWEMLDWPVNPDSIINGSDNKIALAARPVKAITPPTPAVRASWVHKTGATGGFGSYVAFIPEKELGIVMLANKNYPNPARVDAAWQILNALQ
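20 mM phosphate pH 7.0 + 0.01% (detergent screen) or 0.0001% Triton X-100; 5.3 nM AmpC reagent; cpd preinc 15 min RT; nitrocefin (800 uM stock) to start; A480 q20 s × 4 min; Activity was normalised to no-enzyme and no-compound control wells.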
Shiga toxin inh – blocks Shiga toxin action in Vero cells. Vero cells, Shiga toxin protein synthesis inhibition reporter. inhibition, % at 38.7 µM. 9.2% of 290,000 active; in the data active means inhibition mostly above about 28%, no sharp cut-off; inactive means mostly below about 43%; further: 0% is about no effect
AmpC no deterg – inhibitors of E. coli AmpC beta-lactamase without detergent | P00811 | AmpC nitrocefin hydrolysis, absorbance 480 nm, 0.0001% Triton | Potency, µM (top dose mostly 57.1 µM), for inactives: at the highest dose activity change, negative = inhibition, actives largely listed as inhibitors | 0.52% of 330,000 active;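 further: potency means the concentration at half of the fitted maximal effect; plate controls were no compound for no effect and no enzyme for full effect; nearly all actives have a fitted effect of over 20% in size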
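AmpC (5.3 nM in the dispensed reagent) in 20 mM phosphate pH 7.0 with 0.01% (detergent screen) or 0.0001% Triton X-100 was preincubated with compounds for 15 min at room temperature. Nitrocefin was then added from an 800 uM solution, and hydrolysis was followed at 480 nm.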
CHX counter – counter-screen hit for Shiga toxin inhibitors, cycloheximide. max response, %. cell reporter, cycloheximide protein synthesis inhibition counterscreen. 12% of 300,000 active; in the data active means max response mostly above about 13%, no sharp cut-off; inactive means mostly below about 14%; further: read at 38.3 µM for the half of the compounds with a filed dose; 0% is about no effect
AMA1-RON2 inh – AMA1-RON2 (P. falciparum) interaction inhibition; 0.2% of 360,000 active; AlphaScreen AMA1-biotinylated RON2 peptide binding; Potency, µM (series often up to 58.2 µM), for inactives: at the highest dose activity change, negative = inhibition, most hits filed as inhibitors;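 further: potency means the concentration at half of the fitted maximal effect; 0% = vehicle wells and -100% = peptide control; nearly all actives have a fitted effect of over 45% in size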
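AMA1 (3D7) with his tag at 25 nM final met compounds first, then biotinylated RON2 peptide at 25 nM; detection used donor plus acceptor beads, 10 µg/mL apiece, read by AlphaScreen after 30 min at room temperature.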
SARS PLP yeast – blocks SARS-CoV papain-like protease in a yeast assay; 0.19% of 330,000 active; Potency, µM (titrated, usually from 32.9 µM), inactives show at the highest dose activity, positive = growth rescue, hits mostly activators; S. cerevisiae expressing SARS-CoV PLpro, growth rescue; calls by dose curve; further: potency means the concentration at half of the fitted maximal effect; 0% is about no effect; nearly all actives have a fitted effect of over 55% in size
The depositor's hits bear a star; ? = inconclusive; . = not tested or not shown; [ ] = remark or other dose. Only a selection was taken, and hits are over-represented in it overall. Unless noted, the call rests on the fitted dose curve; in most records, active means well fitted curve in the direction sought with a large enough effect; inconclusive means small, poorly fitted or top-dose-only effect, or another doubt; inactive means no such curve, though single readings can be large; an effect the other way counts as inactive or inconclusive.

SMILES | AmpC inh detg | Shiga toxin inh | AmpC no deterg | CHX counter | AMA1-RON2 inh | SARS PLP yeast
Cc1cc(SCC(=O)c2cccs2)n2nc(C)c(-c3ccccc3)c2n1 | 2% | 39* | -27% | 39* | 14% | 4%
Fc1cccc(/C=N/Nc2ncnc3nc[nH]c23)c1 | ? | 71* | -7% | 83* | 80% | -13%
CCOC(=O)C(C)On1c(-c2ccc(Cl)cc2)nc2ccc([N+](=O)[O-])cc21 (centres undefined) | 1% | 129 | -30% | 33 | -19% | -35%
COc1ccc(CSc2nnnn2-c2ccccc2)cc1 | 1% | 9 | -18% | 9 | 14% | -11%
CCCCn1c(NC(=O)CC)c(C#N)c2nc3ccccc3nc21 | -11% | 8 | -5% | 0 | 3% | 4%
Cc1cc(C(=O)CSc2nc3ccccc3[nH]2)c(C)n1Cc1ccco1 | -13% | 78* | -56% | 84* | -22% | 1%
O=C(Nc1ccc2c(c1)OCO2)OCc1ccccc1 | -3% | 81* | -32% | 25* | -7% | -3%
NC(=O)C1CCCN(C(=O)c2ccc3oc(Cc4ccc(Cl)cc4)nc3c2)C1 (centres undefined) | 4% | 35 | 68% | 14 | 0% | 3%
COc1ccc(C(=O)OCC(=O)N2CCCC2=O)c(OC)c1 | -3% | 75* | -13% | 33* | 21% | -2%
O=C(NN=C1CCCCCC1)c1cccnc1 | 1% | 84* | -13% | 31* | 75% | 0%
CCN(CCO)c1ncnc2c1sc1nc(C(C)C)c3c(c12)CC(C)(C)OC3 | -9% | -5 | -8% | -4 | 0% | 1%
COc1ccc(NC(=O)C(C)SCc2ccccc2)cc1OC (centres undefined) | -12% | -3 | -18% | 6 | 3% | 27%
O=C(Nc1ccc2c(c1)OCCO2)c1cc2sccc2n1Cc1ccccc1 | -6% | 126* | ? | 24 | 0% | -9%
N/C(=N\OC(=O)C1CCCCC1)c1ccc(Cl)cc1 | 4% | 46 | -10% | 28* | 4% | .
CCOc1ccc(NC(=O)C(C)Oc2ccccc2C(=O)Nc2ccc(C)c(Cl)c2)cc1 (centres undefined) | -9% | 111* | -5% | 22* | 2% | -18%
COc1ccccc1CC(=O)NCc1csc(-c2cccs2)n1 | 9% | 68* | -8% | 47* | 7% | 1%
O=C(CNC(=O)C1CCCCC1)OCC(=O)c1ccc(Br)cc1 | 1% | 56* | -13% | 41* | -13% | 2%
CCCCOC(=O)Nc1nc(CC(=O)OCC)cs1 | -9% | 30 | -14% | 15* | 5% | -1%
COc1ccc(C)cc1-n1nnnc1SCc1nc2ccccc2s1 | -1% | 129* | -33% | 45* | 14% | -6%
Cc1ccc2c(c1)COc1c3ccc(C(=O)NCC4CC4)cc3nn1-2 | 1% | 54* | -8% | 30* | -5% | -1%
CCN(CC)c1ccc(NC(=O)c2sc3ccccc3c2Cl)cc1 | 16% | . | . | . | . | .
Fc1ccc(COc2ccccc2C(=S)N2CCCC2)cc1 | ? | 34 | -27% | 2 | -11% | 13%
Cc1cccc(OCC(=O)O/N=C(\N)Cc2cccs2)c1 | -1% | -6 | 21% | -4 | 2% | 0%
Cc1cc(NC(=O)c2cc(C)on2)no1 | ? | 37 | -5% | 8.4* | 5% | 6%
Cc1ccccc1NC(=O)c1sc2nc3c(cc2c1N)CCCC3 | 0% | . | . | . | . | .
SMILES | AmpC inh detg | Shiga toxin inh | AmpC no deterg | CHX counter | AMA1-RON2 inh | SARS PLP yeast
COc1ccc(C(=O)N2CCc3ccc(NC(=O)c4ccccn4)cc3C2)cc1F | 0% | 56* | 135% | 42* | 23% | -17%
COc1ccc(S(=O)(=O)N2CCN(C(=O)c3cc(-c4ccc(Br)cc4)n[nH]3)CC2)cc1OC | 5% | -7 | 72% | 10 | 23% | -5%
CCn1cc(C(=O)OCC(=O)Nc2cccc(S(=O)(=O)N3CCOCC3)c2)c(=O)c2ccc(C)nc21 | ? | -1 | -5% | -5 | 10% | 5%[6.58 µM]
Cc1ccc(C(=O)CC(=O)c2cccc(F)c2)c(O)c1 | -9% | 77* | -26% | 36* | 60% | -3%
Cc1cc(NC(=O)c2cccnc2)ccc1Br | -12% | 44* | -2% | 31* | -1% | -8%
c1ccc(CSc2nnc(-c3c[nH]c4ccccc34)o2)cc1 | -11% | 169* | -29% | 48* | -1% | 0%
COCCCNc1oc(COc2ccc(Cl)cc2Cl)nc1C#N | -9% | -7 | 91% | 1 | -6% | -2%
Cn1/c(=N/N=C/c2ccccn2)sc2ccccc21 | -3% | 92* | 210% | 51* | -17% | 0%
O=C(Nc1ccccc1)c1cccc(N2C(=O)C3C4C=CC(C5CC45)C3C2=O)c1 (centres undefined) | 0% | 8 | -20% | 3 | -2% | -2%
COc1ccc(-c2coc3cc(O)c(OC)cc3c2=O)cc1 | 6% | . | -2% | . | 6% | 4%
COCCN(Cc1cc2cc(C)cc(C)c2nc1Cl)C(=O)Nc1ccccc1 | 0% | -13 | 2% | 16* | -1% | -14%
O=C1CCN(C(=O)CCCn2c(=O)oc3ccccc32)CC1 | -10% | 30 | -9% | -4 | 19% | 3%
Cc1ccc(NC(=O)c2ccsc2)cc1NS(C)(=O)=O | 4% | -1 | -3% | 7 | 6% | -1%
COc1ccc(OC)c(/C=C/C(=O)Nc2ccc(OC)nc2)c1 | -6% | 2 | -32% | 7 | 72% | -7%
CC(C)Oc1ccc(CNC(=O)Cn2c(=O)oc3ccccc32)cc1 | 14% | 15 | -9% | 10 | -9% | 3%
CCC(=O)Nc1ccc(N2CCC(C)CC2)cc1 | -10% | 15* | -5% | 33* | -1% | -4%
O=C(NCC1CCN(Cc2ccc(Cl)cc2)CC1)C1CCCN(c2ncnc3c2nc2n3CCCCC2)C1 (centres undefined) | 1% | 13 | 203% | -1 | 52% | 0%
O=C(NCc1ccc(Cl)cc1)c1cc(-c2cccs2)on1 | 1% | 13 | -31% | 2 | -19% | -5%
COc1cc(NC(=O)CN2C(=O)C(c3ccc(C)cc3)=NC23CCCCC3)cc(OC)c1 | 13% | . | . | . | . | .
COc1ccccc1NC(=O)C(=O)NCC1CCCN1S(=O)(=O)c1cccs1 (centres undefined) | -3% | . | -9% | . | 0% | -2%
CCOC(=O)[C@H]1[C@H]2COc3ccc(Cl)cc3[C@@H]2N2C(=O)CN(Cc3ccccc3)C(=O)[C@@]12C | 5% | . | 189% | . | -4% | 8.9µM*
COc1ccccc1N(/N=C1\Sc2ccccc2C1=O)C(C)=O | ? | 60* | -4% | 24* | -16% | 1%
O=C(N/N=C/c1cccc(OC(=O)c2ccco2)c1)c1ccc(F)cc1 | ? | 26* | -41% | 64* | 14% | -10%
C=CCSc1nccc(-c2nn(-c3ccc(C)cc3)ccc2=O)n1 | -6% | -9 | 106% | -3 | 13% | 3%
O=C(N/N=C/c1cn(-c2ccccc2)nc1-c1cccs1)c1ccc(Cl)cc1 | -3% | 8 | -39% | -3 | 57% | -3%
Oc1ccc(/C=N/N2CCN(c3ccccn3)CC2)cc1 | 0% | 101* | -7% | 27* | 0% | 1%
